# Mtb bLac sens – beta-lactam sensitization of Mtb H37Rv; inhibition, % at 25 µM; 330,000 tested, 0.27% active; M. tuberculosis H37Rv growth with meropenem, percent inhibition; call rule not given here;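 also: growth measured after seven days incubation then overnight dye step; 0% = bacteria only wells and 100% = bacteria with antibiotic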
# ugtP null kill – compounds lethal to S. aureus RN4220 ugtP deletion mutant | OD600 growth, 16 h | growth inhibition, % (concentration not given with the values) | 330,000 tested, 0.54% active; in the data active = growth inhibition above about 68%;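 also: plate controls were untreated wells for no effect and antibiotic for full effect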
# RN4220 kill – S. aureus RN4220 growth inhibition. OD600, 16 h. inhibition, % (no concentration beside the values). 330,000 tested, 0.33% active; in the data active = inhibition above about 85%;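 also: plate controls were untreated cells for no effect and reference antibiotic for full effect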
# Rv3671c inh – inhibitors of M. tuberculosis serine protease Rv3671c | 320,000 tested, 0.048% active | AID 2606 | inhibition, % at 5.96 µM; in the data active = inhibition above about 38%;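 also: extracellular domain of Rv3671c used as enzyme; 0% = enzyme with DMSO and 100% = no enzyme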
# Target sequence (P9WHR9 whole entry, looked up, the tested form may be a part): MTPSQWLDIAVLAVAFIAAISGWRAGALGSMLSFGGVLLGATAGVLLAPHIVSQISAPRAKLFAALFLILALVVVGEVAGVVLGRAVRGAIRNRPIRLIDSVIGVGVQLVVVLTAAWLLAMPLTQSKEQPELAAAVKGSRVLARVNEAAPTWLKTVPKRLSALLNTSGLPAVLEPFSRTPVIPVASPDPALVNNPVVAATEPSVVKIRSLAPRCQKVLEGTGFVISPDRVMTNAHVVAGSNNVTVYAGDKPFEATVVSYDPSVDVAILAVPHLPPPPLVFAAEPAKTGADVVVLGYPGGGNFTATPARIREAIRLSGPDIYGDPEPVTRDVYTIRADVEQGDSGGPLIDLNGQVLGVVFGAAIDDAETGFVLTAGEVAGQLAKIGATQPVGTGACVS
# Mtb hypoxia rep – reduces hypoxia-regulated biosensor signal in M. tuberculosis | M. tuberculosis hypoxia-regulated fluorescent reporter, fluorescence | AID 1159583 | fluorescence inhibition, % (no concentration beside the values) | 300,000 tested, 0.1% active; in the data active = fluorescence inhibition mostly above about 23%, no sharp cut-off; inactive = mostly below about 17%
# Mtb UGM inh – blocks M. tuberculosis UGM enzyme. inhibition, % at 10 µM. purified UGM, fluorescence polarization probe displacement. P9WIQ1. AID 504406. 320,000 tested, 0.06% active; in the data active = inhibition above about 10%, passing the limit was not always enough
# Starred values were filed as active, the others as inactive; ? = inconclusive; / = no result given. Sampled rows, rich in hits. Any-hit rate of the full collection: about 0.68%.
SMILES,Mtb bLac sens,ugtP null kill,RN4220 kill,Rv3671c inh,Mtb hypoxia rep,Mtb UGM inh
CC1=Nc2ccccc2/C1=C\c1nc(-c2ccc(C(F)(F)F)cc2)oc1O,99,60,67,5,6,12*
CC(=NNc1cc(-c2ccccc2)nc(-c2ccccc2)n1)c1ccc(O)c(C)c1,/,99*,98*,/,8,/
COc1cc(NN=C(C)c2ccc(O)c(C)c2)nc(-c2ccccc2)n1,/,83,15,/,13,/
O=C(Nc1nc(-c2ccccc2)cs1)c1ccccc1NS(=O)(=O)c1ccc(F)cc1,1,95*,93*,-49,12,0
N#CCc1ccc(NC(=O)/C=C/c2ccc([N+](=O)[O-])o2)cc1,/,100*,101*,/,/,/
CC1CN(C(C)CO)C(=O)c2cccc(NC(=O)C3CCCCC3)c2OC1CN(C)C(=O)Nc1ccc2c(c1)OCO2 (stereo not given),/,-2,3,/,3,/
CCC1(C)Cc2ccccc2-c2nc(-c3ccccc3)oc(=O)c21 (stereo not given),4,85*,-1,-5,12,0
Nc1nn2c(-c3ccccc3)cc(=O)[nH]c2c1N=Nc1ccc(Br)cc1,/,100*,100*,/,12,/
C[C@@]12C(=O)N(Cc3ccc(F)cc3)CC(=O)N1C1c3cc(Cl)ccc3OCC1C2c1ccccc1 (stereo not given in full),/,-16,-2,/,-4,/
Cc1cccc(C)c1OC(=O)C(c1ccccc1)c1ccccc1,6,96*,0,-11,9,-1
COc1ccc(N2C(=O)c3cccc4cccc(c34)C2=O)cc1,-6,2,4,-3,13,3
CC(C)CNC(=O)COC(=O)c1ccc(Cl)c(S(N)(=O)=O)c1,1,1,1,0,/,0
O=C(N/N=C/c1ccc([N+](=O)[O-])o1)c1ccc2c(c1)OCO2,100,/,/,/,/,-5
CC(C)(C)C1C=C(C(=O)N2CCN(Cc3ccc4c(c3)OCO4)CC2)OC(OCCCCO)C1 (stereo not given),/,-4,6,/,6,/
C#CCOCCOCCOCCNc1nc(N2CCN(C(=O)Cn3cc(CCCN=C(N)N)nn3)CC2)nc(N2CCN(C(=O)C(CCCCN)n3cc(CCC(=O)O)nn3)CC2)n1 (stereo not given),/,0,3,/,15,/
Nc1c(C(=O)Nc2ccccc2F)sc2nc(Cc3ccccc3)cc(C(F)(F)F)c12,3,2,3,6,-3,26*
O=c1[nH]c(=O)n(C2CC(O)C(CO)O2)cc1F (stereo not given),/,99*,99*,/,0,/
CCN(CC)S(=O)(=O)c1ccc2c(c1)c(=O)c(C(=O)NCc1ccco1)cn2C,2,-11,-2,-3,-2,12*
CCc1ccc(C(C)=NNC(=O)c2ccc(-n3cnnn3)cc2)cc1,/,1,5,/,19*,/
CC1(C)CC(NS(=O)(=O)OCC(Cl)(Cl)Cl)c2cc(C#N)ccc2O1 (stereo not given),-3,99*,99*,-9,0,3
O=C1OC(c2ccc(O)cc2)(c2ccc(O)cc2)c2ccccc21,-1,0,7,-6,0,-2
O=C1NC(=S)/C(=C\c2ccc(-c3ccccc3Cl)o2)S1,79,95*,97*,2,3,1
COC(=O)C1=C(c2ccc(F)cc2F)CC2CCC1N2C(=O)N1CCOCC1 (stereo not given),/,4,2,/,7,/
CCCCNC(=O)OC1CC2CCN3C(=O)CCCC(C1Cc1ccccc1)C23 (stereo not given),/,0,3,/,18,/
CC(C)OC(=O)c1cc(NC(=S)Nc2ccc([N+](=O)[O-])cc2)cc(C(=O)OC(C)C)c1,95,100*,100*,-6,13,-1
SMILES,Mtb bLac sens,ugtP null kill,RN4220 kill,Rv3671c inh,Mtb hypoxia rep,Mtb UGM inh
CN1/C(=C\C=C\C2=[N+](C)c3ccc4ccccc4c3C2(C)C)C(C)(C)c2ccccc21,62,/,/,187*,/,1
CCN(CC)c1ccc2cc(-c3nc4ccccc4n3C)c(=O)oc2c1,?,5,6,8,10,2
Cc1sc(-c2ccccn2)nc1OC(=O)c1ccc(Cl)cc1,0,-8,3,2,18,-1
O=C(Nc1ccccc1)c1nnsc1S(=O)c1ccc(Cl)cc1 (stereo not given),100,101*,100*,-8,/,2
Cc1cccc(C)c1OCC(=O)Nn1c(COc2ccccc2)nc2ccccc2c1=O,-1,-11,14,0,10,1
c1ccc(Nc2scc(-c3ccccc3)[n+]2Cc2ccco2)cc1,-6,22,-6,1,3,3
COc1ccc(CCn2c(=N)c(S(=O)(=O)c3ccc(C)cc3)cc3c(=O)n4ccccc4nc32)cc1,8,-17,0,1,3,21*
O=C(NC(=S)Nc1ccc(N2CCOCC2)cc1)c1cccc(Cl)c1,-2,93*,5,9,12,0
O=C1NC(=S)S/C1=C\c1cc(Cl)ccc1Cl,/,100*,100*,/,-3,/
Cc1ccc(C(=O)Nc2ncc([N+](=O)[O-])s2)cc1,5,92*,93*,-11,18,5
CCC(C)C(C(=O)N1CCN(C(=O)OC(C)(C)C)CC1)n1cc(C(CO)NC(=O)OC(C)(C)C)nn1 (stereo not given),/,0,5,/,-3,/
COc1ccc(Cl)cc1C(=O)NNC(=S)NC(=O)c1cc(-c2ccccc2)nc2ccccc12,1,97*,93*,9,4,0
COc1cccc(C=CC(=O)OCC(=O)NCC2CCCO2)c1 (stereo not given),/,0,5,/,4,/
CC(C)Cc1nc(N2CCNCC2)c(C#N)c2c1CCC2,-10,0,0,1,16,1
COc1ccc(OCCn2cc(/C=N/NC(=O)c3ccncc3)c3ccccc32)cc1,98,/,/,3,/,0
Cc1ccc(-c2ccc(/C=C(\C#N)C(=O)Nc3cc(C)nn3-c3ccccc3)o2)cc1,-14,/,/,3,/,48*
CCC(/C=C1\Sc2ccc(OC)cc2N1CC)=C\c1sc2ccc(OC)cc2[n+]1CCCS(=O)(=O)[O-],9,-18,36,-419,68*,1
CCCc1nnc(NC(=O)CSc2nc3ccccc3[nH]2)s1,0,7,5,-2,-7,3
Cc1ccc(NC(=S)Nc2ccc(OC(F)F)c(Cl)c2)cc1Cl,78,67,75,-11,3,1
CN(C)C1C(=O)C(C(N)=O)=C(O)C2(O)C(=O)C3=C(O)c4c(O)cccc4C(C)(O)C3C(O)C12 (stereo not given),73,100*,100*,19,/,1
CC[n+]1ccccc1/C=C1\Sc2ccc(C)cc2N1C,2,100*,27,2,-5,2
CCO/C(=C/c1sc2ccc(OC)cc2[n+]1CCCS(=O)(=O)[O-])CC,-2,-1,1,-13,13,-3
Cc1nn(C)c(Cl)c1S(=O)(=O)NC(c1ccccc1)[C@]1(C)CC1C(C)C(=O)Nc1ccc2ccccc2c1 (stereo not given in full),/,7,4,/,-2,/
Cc1ccc(C(=O)NC(=Cc2ccccc2)C(=O)NCC2CCCO2)cc1 (stereo not given),/,6,8,/,1,/
COc1ccccc1C1CC(=O)Oc2cc(C)c(Cl)c(C)c21 (stereo not given),/,28,1,/,-1,/
